Screening results deposited in PubChem by National Center for Advancing Translational Sciences (NCATS).
PI5P4Ka inh: blocks human PI5P4K alpha kinase activity | P48426 | PI5P4Kalpha enzyme, ADP-Glo luminescence, 60 min; active compounds read low | max response, % | hit rate 1.2% among 330,000; active = max response of -50% or lower; inconclusive = between -30% and -50%; inactive = -30% or higher; also: value at the top dose of about 77 µM; % is scaled to controls: 0 for no effect and ±100 for the full control effect
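Reactions run in 0.038 M HEPES pH 7.4, 0.28 mM EGTA, 0.1% CHAPS and 5% DMSO, with PI5P4Kalpha, substrate, compound and 5 microM ATP final, one hour at room temperature. Readout is ADP-Glo luminescence.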
PLK1 PBD inh: PLK1 (human) polo-box domain binding inhibition. P53350. Plk1 PBD binding of FITC phosphopeptide, fluorescence polarization. Potency, µM, without a hit: max response, negative = inhibition, hits mostly inhibitors. hit rate 2.8% among 360,000. AID 720504; also: potency is read from the fitted curve at half-maximal effect; series mostly up to about 57 µM; % is scaled to controls: 0 for no effect and ±100 for the full control effect; nearly all actives have a fitted effect of over 65% in size
JMJD2A Tudor: JMJD2A Tudor domain (human) inhibition. Potency, µM (highest dose often 114 µM), without a hit: at the top dose activity change, negative = inhibition, usual class: inhibitors. hit rate 4.4% among 390,000. AlphaScreen JMJD2A-Tudor / H3K4me3 peptide binding; also: potency is read from the fitted curve at half-maximal effect; % is scaled to controls: 0 for no effect and ±100 for the full control effect; nearly all actives have a fitted effect of over 50% in size
BAZ2B block: inhibitors of human BAZ2B bromodomain | AlphaScreen BAZ2B-H3K14Ac peptide displacement | Potency, µM (titrated, usually from 114 µM), for the others: at the top dose activity change, negative = inhibition, usual class: inhibitors | hit rate 4.4% among 360,000 | Q9UIF8; also: potency is read from the fitted curve at half-maximal effect; % is scaled to controls: 0 for no effect and ±100 for the full control effect; nearly all actives have a fitted effect of over 60% in size
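Compounds, titrated to a top concentration of 110 uM, were incubated 30 min at room temperature with preformed BAZ2B/acetyl-K14 H3 peptide complex (50 nM each). Proximity signal was measured by AlphaScreen after 20 min with beads.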
HP1b chromo inh: inhibitors of HP1-beta chromodomain binding to methylated histone tails; AlphaScreen HP1-beta / biotin-H3K9me3 peptide binding; Potency, µM (highest dose often 114 µM), for inactives: at the top dose activity change, negative = inhibition, usual class: inhibitors; hit rate 0.56% among 390,000; also: potency is read from the fitted curve at half-maximal effect; nearly all actives have a fitted effect of over 70% in size
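HP1-beta protein (50 nM final) preincubated 30 min at room temperature with biotinylated H3(1-18)K9me3 peptide (50 nM) in PBS pH 7.4, 0.01% Tween-20, then compound added for 30 min. AlphaScreen streptavidin donor/nickel chelate acceptor beads (10 ug/mL final), 30 min dark, luminescence read.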
GCN5L2 inh: blocks human GCN5L2 histone acetyltransferase; Q92830; GCN5L2 HAT assay, ThioGlo1 CoA-SH fluorescence; Potency, µM (highest dose often 58.9 µM), for inactives: at the top dose activity change, negative = inhibition, most hits filed as inhibitors; hit rate 0.21% among 390,000; AID 504327; also: potency is read from the fitted curve at half-maximal effect; % is scaled to controls: 0 for no effect and ±100 for the full control effect
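Compounds, pin-transferred from DMSO stocks, meet 20nM GCN5L2 for 15 min before the reaction begins with H3(1-25) peptide (75uM) and acetyl-CoA (70uM). Thiol-reactive ThioGlo1 reports CoA release over 20 min at room temperature.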
The depositor's hits bear a star; ? = inconclusive; . = no result given; [ ] = remark or other dose. An excerpt weighted towards active compounds, which were near 7% of everything screened. Unless noted, calls follow the shape of the dose curve; as a rule, active = well fitted curve in the direction sought with a large enough effect; inconclusive = small, poorly fitted or top-dose-only effect, or another doubt; inactive = no such curve, though single readings can be large; an effect the other way counts as inactive or inconclusive.

SMILES | PI5P4Ka inh | PLK1 PBD inh | JMJD2A Tudor | BAZ2B block | HP1b chromo inh | GCN5L2 inh
COc1ccc(C(=O)CC(=O)c2ccc(C(C)(C)C)cc2)cc1 | 7.8 | -10.6% | 60.0% | . | 184.9% | 31.6µM*
COC(=O)N1CCN(c2ccc(OC)cc2)CC1 | . | -1.1% | -10.8% | 19.5% | 15.7% | -14.3%
Cc1nn(C)c(C(=O)Nc2cccc(Nc3ccccc3)c2)c1[N+](=O)[O-] | . | . | . | 50.1µM* | . | -8.5%
CCOCc1[nH]c(=S)[nH]c(=O)c1Cc1ccc(OCC(C)C)cc1 | ? | 23.8µM* | 50.1µM* | -0.6% | -15.7% | 15.2%
Cc1cc(C)n2c(SCC(=O)N(CCC#N)c3ccc4c(c3)OCCO4)nnc2n1 | -61.4* | ? | . | . | . | .
CCNC(=O)C1CCCN(C(=O)c2cc(OC)c(OC)c(OC)c2)CC1 (configuration not stated) | -1.7 | -18.3% | . | . | . | .
COc1ccc(-c2cc(C(=O)N3CCN(c4ccccc4OC)CC3)no2)cc1OC | -2.9 | -12.8% | ? | 79.4µM* | 2.1% | -9.8%
CCCCC(=O)OC1=C(C(C)=O)N(Cc2ccccc2)S(=O)(=O)c2ccccc21 | . | . | 79.4µM* | ? | 15.0% | -7.6%
C(=Nc1cccc2c(N=Cc3ccco3)cccc12)c1ccco1 | -26.9 | -9.4% | -32.0% | 28.2µM* | -4.5% | -11.1%
O=C(NCCc1ccc(OC(F)F)cc1)C1CC(=O)N(c2ccc3c(c2)OCCO3)C1 (configuration not stated) | 0.6 | 2.6% | -3.3% | 2.8% | 69.0% | 2.7%
CCn1c(CNC(=O)Cc2ccc(OC)cc2)n[nH]c1=S | -1.3 | 10.0% | ? | -22.4% | 47.6% | -15.3%
CCNc1nc2cccnc2s1 | 0.7 | -1.4% | 13.3% | 2.4% | 32.6% | -0.9%
CC(=O)c1nccs1 | -4.4 | -4.9% | -2.1% | -1.6% | 46.2% | -2.0%
CC1CN(c2nc3ccccc3nc2SCC(=O)Nc2cccc(C(F)(F)F)c2)CC(C)O1 (configuration not stated) | 12.0 | -10.1% | -5.5% | . | 85.9% | .
Cc1cc(C)nc(NS(=O)(=O)c2ccc(NCN3C(=O)c4ccccc4C3=O)cc2)n1 | 1.2 | 2.0% | . | . | . | .
CC(Sc1cccc[n+]1[O-])C(=O)NC1CCCCC1C (configuration not stated) | -19.3 | 23.8µM* | -12.3% | . | 27.3% | 1.9%
O=C(NCc1cccnc1)C(=O)Nc1ccc2c(c1)OCO2 | -6.4 | -7.5% | -4.2% | -10.9% | 30.2% | 7.0%
Cc1ccc(-c2nn(CCC(=O)O)cc2/C=C\C(=O)c2ccc(Br)cc2)cc1 | -22.6 | 37.7µM* | ? | ? | 23.7% | 2.8%
CCC(C)C(N)C(=O)NC(CC(N)=O)C(=O)NC(CC(C)C)C(=O)NC(CCCCN)C(=O)NC(C)C(=O)NC(CC(C)C)C(=O)NC(C)C(=O)NC(C)C(=O)NC(CC(C)C)C(=O)NC(C)C(=O)NC(CCCCN)C(=O)NC(CCCCN)C(=O)NC(C(=O)NC(CC(C)C)C(N)=O)C(C)CC (configuration not stated) | . | . | . | . | . | -15.4%
Cc1cccc(-n2c(-c3ccncc3)n[nH]c2=S)c1 | -6.7 | -10.3% | 28.2µM* | 3.3% | 4.1% | -8.0%
CCC(C)[C@H]1CNC(=O)C(=O)N1CC(C)(C)C (some centres not stated) | -0.5 | -15.2% | . | . | . | .
CCN(CC)c1ccc(NC(=O)CSc2nnc3nc(C)cc(C)n23)cc1 | 1.7 | 16.8µM* | -17.1%[11.4 µM] | -34.7% | ? | -25.1%
CN(C(=O)CSc1nnc2[nH]c(=O)cc(-c3ccccc3)n12)c1ccccc1 | . | . | -17.2% | 9.1% | 54.7% | -20.5%
N#Cc1c(NC(=O)c2ccc(Cn3cc(Br)cn3)o2)sc2c1CCCCC2 | 2.2 | -23.0% | -30.7% | 10.6%[57.1 µM] | 23.5% | ?
COc1ccc(Nc2c(-c3ccc(C)cc3)nc3cnccn23)cc1 | 0.3 | 1.2% | 44.7µM* | ? | -12.9%[57 µM] | -9.3%
SMILES | PI5P4Ka inh | PLK1 PBD inh | JMJD2A Tudor | BAZ2B block | HP1b chromo inh | GCN5L2 inh
Cc1ccc(Cl)cc1NC(=O)CN1C(=O)CCc2ccccc21 | . | . | -4.6% | -12.3% | 64.8% | -10.8%
CCN(CC)C(=O)C(Oc1ccc(S(=O)(=O)N2CCCC2)cc1[N+](=O)[O-])c1ccccc1 (configuration not stated) | 2.8 | -26.5% | -12.9% | -23.1% | 11.0% | -5.0%
CCCSc1nc(O)c(C(c2ccc(OC)c(O)c2)c2c(O)nc(SCCC)n(C)c2=O)c(=O)n1C | -5.3 | 9.47µM* | -10.1% | -8.3% | 13.8% | -1.2%
CN(CC(=O)Nc1ccc(F)cc1)C(=O)C1CCCC1 | -5.2 | -13.7% | -4.4% | 4.3% | 24.3% | 0.5%
CC(C)(C)OC1NS(=O)(=O)OCC1NCOC(Cl)(Cl)Cl (configuration not stated) | ? | ? | 79.4µM* | 50.1µM* | 6.8% | -6.2%
COCCN(C(=O)CSc1n[nH]c(-c2ccccc2)n1)c1c(N)n(Cc2ccccc2)c(=O)[nH]c1=O | -2.5 | -11.9% | -16.6% | 11.6% | 3.1% | -3.5%
CCCCN(CC)C(=O)Cn1c(=O)n(-c2ccc(OCC)cc2)c(=O)c2c3c(sc21)CCC3 | . | . | -15.4% | -2.2% | 24.4% | -3.9%
NC(Cc1ccccc1)C(O)c1ccco1 (configuration not stated) | . | . | -26.2% | . | 14.0% | .
O=C(NC(=S)Nc1ncc(Br)cc1Br)c1cncc(Br)c1 | . | -24.0% | 50.1µM* | -2.2% | 21.2% | .
Nc1nnc2c(n1)CCCC2 | -5.6 | -4.3% | 22.4µM* | 50.1µM* | 21.3% | -1.7%
O=C(Nc1ccc(S(=O)(=O)Nc2nccs2)cc1)c1cc(-c2ccccc2Cl)nc2ccccc12 | ? | 29.9µM* | ? | ? | ? | -7.2%
O=C(/C=C/c1ccncc1)c1ccc(NC(=O)c2ccccc2F)cc1 | -20.9 | -7.4% | 56.2µM* | 50.1µM* | -1.5%[57 µM] | -13.2%
COc1cc(SC#N)ccc1N=Cc1c(C)[nH]n(-c2ccc(C)cc2C)c1=O | -11.5 | 8.44µM* | -27.5% | -37.5% | 7.4% | .
COc1ccccc1N1C(=O)CSC1=NC(=O)c1ccccc1 | -9.9 | -0.5% | -1.7% | -4.4% | 35.9% | -4.7%
Cc1cc(C)c(S(=O)(=O)Nc2cccc(-c3cn4ccccc4n3)c2)c(C)c1 | . | . | 5.01µM* | -27.5% | 45.2% | -12.0%
Cc1ccc2oc(C(=O)Nc3c(C(=O)Nc4ccccc4)oc4ccccc34)cc(=O)c2c1 | . | . | -20.1% | 3.4% | 32.1% | -2.5%
CC(C)Cn1c(N)c(C(=O)COC(=O)C2CCCCC2)c(=O)n(C)c1=O | -15.5 | 23.8µM* | 25.1µM* | 1.3% | -9.4% | -4.5%
COCCCNC(=O)c1ccc2sc(C3=C[C@@H](O)[C@@H](O)[C@@H](CO)O3)nc2c1 | -11.1 | -7.1% | . | . | . | .
